This is an account of results in PubChem BioAssay (NCI).

SMILES strings stand for the structures. Several values for one entry are separate records, joined by “and”; a condition that tells them apart may be missing. Equal entries are not always repeated. About 83,000 compounds went through this panel and 20% of them were active in at least one assay; those are over-represented in the sample as a whole.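 How to read the values: 0–100, growth inhibition (40 = 60% inhibited); 0, no net growth; -100 to 0, cell death (-40 = 40% of starting cells died; -100 = all dead).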 Activity calls are given as the source filed them.

In one assay the test system is TK-10 renal. As to the kind of experiment: NCI-60 one-dose screen, 48 h (100 = growth as untreated, 0 = no growth, -100 = all killed). The note with it: 1 µM. The protocol:
Growth inhibition of the TK-10 human tumor cell line is measured as a screen for anti-cancer activity. Cells are grown in 96 well plates and exposed to the test compound for 48 hours. Compounds are tested at a single concentration, which is 10^-5 M for most compounds. The reported endpoint is percent growth (GI% or GIPRCNT), where numbers from 0 - 100% represent growth inhibition, and numbers from -100% - 0 represent cell death. For example, a value of 40 represents 60% growth inhibition. A value of 0 means no net growth occurred over the course of the experiment. A value of -40 indicates 40% of cells at the beginning of the experiment died by the end of the experiment. A value of -100 means all cells are dead at the end of the experiment.
NCI-60 Human Tumor Cell Lines Screen was performed using the standard one-dose NCI protocol, which is described in more detail at https://dtp.cancer.gov/discovery_development/nci-60/default.htm.
Compounds with GIPRCNT values below 10 were considered active. Activity score was based on GIPRCNT using the following formula: […]
Score is 0 for GIPRCNT values of 100 or above, 50 for GIPRCNT values of 0, and 100 for GIPRCNT values of -100.
With `CNC(=O)c1cc(Oc2ccc(CC(=O)Nc3cc(C(C)(C)C)nn3C)cc2)ccn1`, the growth was 95.2% (inactive).

The same assay, now with this note: 10 µM.
Consider `CNC(=O)c1cc(Oc2ccc(CC(=O)Nc3cc(C(C)(C)C)nn3C)cc2)ccn1`, for which the growth is 80.4% (inactive).

Staying with this assay, now noted: 10 µM unless noted.
As to `COC(=O)c1ccc(NC(=O)O/N=C(\Cl)C(C)C)cc1`, the growth was -100% [100 µM] (active). Take `Nc1ncnc2c1ncn2C1CC(O)C(CO)O1` (stereo not given): the growth was 113% (inactive) and 109% (inactive). `NC(=S)NS(=O)(=O)c1ccc(N)cc1`: the growth is 110% (inactive). On to `CCCCC1C(=O)N(c2ccc(S(=O)(=O)Nc3ccccn3)cc2)N(c2ccc(O)c(C(=O)O)c2)C1=O` (stereo not given), for which the growth is 102% [100 µM] (inactive) and 94.2% [100 µM] (inactive). As to `COc1cc([C@H]2OC[C@@H]3C(c4cc(OC)c5c(c4)OCO5)OC[C@H]23)cc(OC)c1OC` (stereo not given in full), the growth is 84.5% [100 µM] (inactive) and 28.7% [100 µM] (inactive). As for `CCOC(=O)C(C(=O)OCC)C(c1ccccc1)N1CCN(c2ccccc2)CC1` (stereo not given), the growth is 98.1% (inactive) and 113% (inactive). For the molecule `N#CC1(C#N)N[C@@H](c2ccsc2)[C@H]2C(=O)N(c3ccccc3)C(=O)[C@H]21`, the growth is 55.7% [100 µM] (inactive) and 30.9% [100 µM] (inactive).

In the case of `CNC(=O)c1cc(Oc2ccc(NC(=O)Nc3ccc(Cl)c(C(F)(F)F)c3)cc2)ccn1`, the growth was -11.8% (active) and 25.8% (inactive). Regarding `Cc1ccc(/C=N/Nc2ccccn2)s1`, the growth is 147% [100 µM] (inactive) and 60.9% [100 µM] (inactive). For `COC(=O)C1CCC(=O)N1CN(C(C)=O)c1cccc(O)c1` (stereo not given), the growth was 77.3% [100 µM] (inactive) and 106% [100 µM] (inactive). `Cc1cc(O)c(C(C)C)cc1N`: the growth was 123% (inactive) and 117% (inactive). On the same count and under the same terms, then `CC(C)Cc1ccc(C(C)C(=O)NCc2ccc(Cn3c(=O)sn(CCCI)c3=O)cc2)cc1` (stereo not given), with 99.8% (inactive) and -90.7% (active); and `Oc1ccccc1C=NCC1CCC(CN=Cc2ccccc2O)CC1` (stereo not given), with 98.2% (inactive). On the same count and under the same terms, then `CCO/C=N\C1=C(C#N)SC2=N/C(=C\c3ccc(OC)cc3)C(=O)N21`, with 92.7% [100 µM] (inactive) and 103% [100 µM] (inactive); and `CCN(CC)CCCC(CNc1ccnc2cc(Cl)ccc12)c1ccc(Cl)cc1` (stereo not given), with -76.7% (active) and 14.7% (inactive). Turning to `CCN(CC)CCCC(C)N(Cc1ccccc1)CC(O)c1ccc(Cl)cc1` (stereo not given), the growth is 91.8% (inactive) and 90.4% (inactive). Consider `COc1ccc2cc1Oc1ccc(cc1)CC1c3cc(OC)c(cc3CCN1C)Oc1c(OC)c(OC)cc3c1C(C2)N(C)CC3` (stereo not given), for which the growth was -57.1% [75 µM] (active) and -97.5% [75 µM] (active). Take `O=[N+]([O-])c1ccc(-n2[nH]nnc2=S)cc1`: the growth was 116% (inactive). `Cc1ccc(F)cc1NC(=O)O/N=C(\Cl)C(C)C`: the growth is 65.6% [100 µM] (inactive) and 72.9% [100 µM] (inactive). On the same count and under the same terms, then `Cn1c2c(c3ccccc3c1=O)C(=O)c1ccccc1-2`, with -92.2% [100 µM] (active) and -100% [100 µM] (active); and `CC(=O)C(/C=N/C(N)=O)=C(/C)O`, with 105% (inactive); and `Cc1ccc(/C=N/Nc2nncc3ccccc23)s1`, with 105% [100 µM] (inactive) and 21.6% [100 µM] (inactive).

For `NC(=S)N/N=C(\c1ccc(Br)cc1)C1CC1`, the growth is 119% (inactive). Same read-out and setting: the result for `CC1CC(C(=O)OC2OC(COC3OC(CO)C(OC4OC(C)C(O)C(O)C4O)C(O)C3O)C(O)C(O)C2O)C2CCC3(C)C(=CCC4(C)C3CCC3C(C)(CO)C(O)C(O)CC34C)C2C1C` (stereo not given) reads -65.8% [100 µM] (active) and -100% [100 µM] (active); that for `CN(C)c1ccc2nc3ccc(N)cc3[n+](-c3ccccc3)c2c1`, 20.6% (inactive). With `CC(C)N=c1cc2n(-c3ccc(Cl)cc3)c3ccccc3nc-2cc1Nc1ccc(Cl)cc1`, the growth is 26.2% (inactive) and 58.6% (inactive) and 5.66% (active).

Consider `CCN(CC)CCNc1cc(-c2cccc(OC(F)(F)F)c2)nc2ccc(N3CCCC3)cc12`, for which the growth was 74.5% (inactive) and 19.1% (inactive) and 40.1% (inactive).

For `C[C@@H]1C[C@](O)([C@@H](C)Cl)C(=O)O[C@@H]2CCN3CC=C(COC(=O)[C@]1(C)O)[C@H]23`, the growth is 66.6% [100 µM] (inactive) and 88% [100 µM] (inactive). Take `C=CCn1c2c(c3ccccc3c1=O)C(=O)c1ccccc1-2`: the growth was 47.5% [100 µM] (inactive) and -35.9% [100 µM] (active). As to `CCc1c(CC(=O)O)c2cc(C)ccc2n1Cc1ccc(Cl)cc1`, the growth was 99.7% (inactive) and 262% (inactive). As to `O=C1c2ccccc2-c2c1c1ccccc1c(=O)n2CCO`, the growth was 41.8% [100 µM] (inactive) and 3.35% [100 µM] (active). On to `CCOC(=O)Nc1nc2ccccc2[nH]1`, for which the growth was 111% (inactive) and 64.6% (inactive).

As to `CNc1ccc2nc3ccc(=[N+](C)C)cc-3sc2c1`, the growth was -3.64% (active) and 17.3% (inactive). On to `CC(C(=O)O)n1cc(C#N)c(=O)[nH]c1=O` (stereo not given), for which the growth was 112% (inactive) and 110% (inactive). For the molecule `O=C(/C=C\c1ccnc2ccccc12)c1ccc([N+](=O)[O-])cc1`, the growth was 81.3% (inactive) and 86.9% (inactive). For `O=C1NC(=O)C2(CCc3ccccc32)N1` (stereo not given), the growth was 105% (inactive) and 99.5% (inactive). Take `COc1cc(-c2nccc3cc4c(cc23)OCO4)cc(OC)c1OC`: the growth was 44.9% (inactive) and 28.9% (inactive).

Still in this assay, the particulars now being: 30 µM.
With `CNC(=O)c1cc(Oc2ccc(CC(=O)Nc3cc(C(C)(C)C)nn3C)cc2)ccn1`, the growth was 103% (inactive).
